# Measurements from PubChem BioAssay (NCATS).
# Results filed as inconclusive are left out. Where a call stands in place of a potency, no number is given. Active and inactive are the calls of the source. Unless noted, calls follow the shape of the dose curve; as a rule, active = well fitted curve in the direction sought with a large enough effect; inconclusive = small, poorly fitted or top-dose-only effect, or another doubt; inactive = no such curve, though single readings can be large; an effect the other way counts as inactive or inconclusive.
# Columns and labels:
# [1] = target: Ubiquitin carboxyl-terminal hydrolase 1 (Homo sapiens) (UniProt O94782); assay: Inhibitors of USP1/UAF1: Pilot qHTS (AID 504865); conditions: purified USP1/UAF1, Ub-rhodamine cleavage fluorescence; series mostly up to 114 µM; also: nearly all actives have a fitted effect of over 35% in size; also: potency is read from the fitted curve at half-maximal effect
# Sequence of Ubiquitin carboxyl-terminal hydrolase 1 (Homo sapiens) (O94782 whole entry, looked up): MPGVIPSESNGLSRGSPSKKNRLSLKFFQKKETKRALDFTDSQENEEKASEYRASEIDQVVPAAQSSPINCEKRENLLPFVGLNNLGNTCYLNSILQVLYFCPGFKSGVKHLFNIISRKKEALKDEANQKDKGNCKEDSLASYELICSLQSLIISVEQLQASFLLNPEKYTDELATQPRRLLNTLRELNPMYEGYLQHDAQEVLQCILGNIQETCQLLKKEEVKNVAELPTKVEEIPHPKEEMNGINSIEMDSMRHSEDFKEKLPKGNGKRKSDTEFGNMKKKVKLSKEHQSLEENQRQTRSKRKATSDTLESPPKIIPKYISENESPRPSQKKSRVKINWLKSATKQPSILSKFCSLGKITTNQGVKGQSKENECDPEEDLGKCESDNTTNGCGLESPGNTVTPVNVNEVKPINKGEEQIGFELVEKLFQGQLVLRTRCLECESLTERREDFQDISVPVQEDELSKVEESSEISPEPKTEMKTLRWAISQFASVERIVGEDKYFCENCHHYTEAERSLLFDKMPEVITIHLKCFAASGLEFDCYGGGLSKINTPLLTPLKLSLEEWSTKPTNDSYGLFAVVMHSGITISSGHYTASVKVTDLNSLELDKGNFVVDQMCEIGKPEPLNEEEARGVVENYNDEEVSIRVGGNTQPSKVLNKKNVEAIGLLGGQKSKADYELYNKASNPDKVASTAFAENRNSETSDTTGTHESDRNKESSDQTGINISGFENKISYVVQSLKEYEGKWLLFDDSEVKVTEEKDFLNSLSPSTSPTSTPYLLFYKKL
# Summary of the method: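 Enzyme-free wells gave the negative control, while test wells held 1nM USP1/UAF1 preincubated with compound for 15 min at room temperature. Ub-Rho at 150nM final started the reaction, and fluorescence at 480/540 nm was recorded kinetically.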
# [2] = target: Thyrotropin-releasing hormone receptor (Homo sapiens) (UniProt P34981); assay: qHTS for Small Molecule Agonists and Allosteric Enhancers of Human TRH Receptor: Validation Screen for Agonists (AID 493127;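 active = calcium activation more than 3 SD above the typical response in the agonist read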); conditions: TRH receptor agonist cell assay; at 2 µM; stronger effect = higher value
# Sequence of Thyrotropin-releasing hormone receptor (Homo sapiens) (P34981 whole entry, looked up): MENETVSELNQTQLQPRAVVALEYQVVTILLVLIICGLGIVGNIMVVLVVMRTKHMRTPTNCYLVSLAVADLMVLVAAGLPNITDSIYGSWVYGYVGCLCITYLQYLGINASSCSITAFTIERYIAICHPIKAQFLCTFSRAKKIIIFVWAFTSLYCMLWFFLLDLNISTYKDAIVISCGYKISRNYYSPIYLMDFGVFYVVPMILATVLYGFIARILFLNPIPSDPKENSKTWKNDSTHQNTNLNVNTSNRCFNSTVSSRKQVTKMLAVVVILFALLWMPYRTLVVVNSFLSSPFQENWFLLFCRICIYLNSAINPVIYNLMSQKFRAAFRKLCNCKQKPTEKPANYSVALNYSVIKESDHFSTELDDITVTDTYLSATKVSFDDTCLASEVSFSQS
# Summary of the method: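 TRHR cells loaded with fluo-8 calcium dye; FDSS kinetic fluorescence (Ex 480/Em 530) read at 1 s/cycle after 23 nL compound addition. Agonist-mode calcium response recorded before the 10 nM TRH (EC20) addition.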
# [3] = target: Galactokinase (Homo sapiens) (UniProt P51570); assay: qHTS Validation Assay for Inhibitors of Human Galactokinase (GALK) (AID 493189); conditions: purified human GALK enzyme activity, qHTS 7-point titration; series mostly up to 57.5 µM
# Sequence of Galactokinase (Homo sapiens) (P51570 whole entry, looked up): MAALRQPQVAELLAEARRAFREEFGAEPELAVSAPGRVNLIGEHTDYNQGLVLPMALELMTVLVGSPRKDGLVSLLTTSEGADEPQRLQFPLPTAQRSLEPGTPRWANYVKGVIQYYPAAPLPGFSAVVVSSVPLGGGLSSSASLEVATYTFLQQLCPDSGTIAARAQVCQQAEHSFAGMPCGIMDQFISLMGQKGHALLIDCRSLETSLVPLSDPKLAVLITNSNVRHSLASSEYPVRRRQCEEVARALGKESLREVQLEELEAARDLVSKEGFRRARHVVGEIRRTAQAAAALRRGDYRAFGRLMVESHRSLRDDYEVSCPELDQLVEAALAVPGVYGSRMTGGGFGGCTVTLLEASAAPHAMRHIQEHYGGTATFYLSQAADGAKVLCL
# Summary of the method: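 Enzyme activity is inferred from ATP consumption: human GALK phosphorylates galactose (100 uM) using 35 uM ATP for 1 h at room temperature, and luciferase-based Kinase-Glo Plus reports unconsumed ATP.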
# [4] = Validation screen for small molecules that induce DNA re-replication in SW480 colon adenocarcinoma cells (AID 504364); conditions: DNA re-replication phenotype (high-content imaging); series mostly up to 46.1 µM
# Summary of the method: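 SW480 cells (250/well) exposed 48 h at 37 C, 5% CO2, then Hoechst-stained 40 min. Nuclear DNA content imaged by fluorescence scanning (405 nm excitation, 500-530 nm emission); re-replication scored as increased nuclei with elevated intensity.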
# [5] = target: DNA dC->dU-editing enzyme APOBEC-3G (Homo sapiens) (UniProt Q9HC16); assay: qHTS for inhibitors of Vif-A3G interactions: Validation (AID 588379); conditions: Vif-A3G protein interaction assay; series mostly up to 46.1 µM
# Sequence of DNA dC->dU-editing enzyme APOBEC-3G (Homo sapiens) (Q9HC16 whole entry, looked up): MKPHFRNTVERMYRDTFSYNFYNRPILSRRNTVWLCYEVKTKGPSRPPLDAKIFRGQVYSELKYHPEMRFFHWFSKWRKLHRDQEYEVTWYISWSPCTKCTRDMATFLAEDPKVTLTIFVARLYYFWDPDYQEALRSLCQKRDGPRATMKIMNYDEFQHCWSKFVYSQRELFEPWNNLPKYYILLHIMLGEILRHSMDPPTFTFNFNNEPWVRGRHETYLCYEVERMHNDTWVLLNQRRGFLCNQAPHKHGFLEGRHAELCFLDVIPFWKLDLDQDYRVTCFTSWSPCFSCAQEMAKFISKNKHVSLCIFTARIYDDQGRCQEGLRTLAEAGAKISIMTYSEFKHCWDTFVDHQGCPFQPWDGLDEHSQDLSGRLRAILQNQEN
# Summary of the method: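 HeLa cells stably expressing Vif and A3G-eYFP, 700 cells/well, incubated overnight at 37 deg C, then exposed to compound overnight at 37 deg C. Inhibition of Vif-mediated degradation read as increased yellow fluorescence (Ex 488/Em 500-530) by laser-scanning cytometry.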
# [6] = Validation screen for small molecules that induce genotoxicity in human embryonic kidney (HEK293T) cells expressing luciferase-tagged ELG1 (AID 493106); conditions: luminescence; also: potency is read from the fitted curve at half-maximal effect
# Summary of the method: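 HEK293T cells expressing luciferase-tagged ELG1, 2,000 cells/well, exposed to compound 16 hr at 37 °C, 5% CO2. Luciferase read after ONE-Glo, 30 min at room temperature; increased signal indicates genetic stress.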
# [7] = Nrf2 qHTS screen for inhibitors: Validation (AID 493153; active = well fitted inhibition curve with a large enough effect in the main read-out, with a control signal flat, not every such curve was filed as active); conditions: A549 ARE-Fluc reporter, 18-24 h; viability change: measured here: cytotoxicity max response; luciferase luminescence, at 46.1 µM (top of the series)
# Summary of the method: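 A549 cells carrying ARE-firefly luciferase reporter, 5000 cells/well in 5% FBS OPTI-MEM, treated with compound over a concentration series for 18-24 h at 37 C. Luciferase luminescence gave Nrf2 activity; CellTiter-Fluor fluorescence gave viability.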
# [8] = target: Peptidyl-prolyl cis-trans isomerase NIMA-interacting 1 (Homo sapiens) (UniProt Q13526); assay: qHTS Validation Assay to Find Inhibitors of Pin1 (AID 504536; active = well fitted inhibition curve with a large enough effect in the polarisation, with a control signal flat, not every such curve was filed as active; the % refers to the polarisation); conditions: Pin1 fluorescence polarization peptide binding assay; series mostly up to 57.5 µM
# Sequence of Peptidyl-prolyl cis-trans isomerase NIMA-interacting 1 (Homo sapiens) (Q13526 whole entry, looked up): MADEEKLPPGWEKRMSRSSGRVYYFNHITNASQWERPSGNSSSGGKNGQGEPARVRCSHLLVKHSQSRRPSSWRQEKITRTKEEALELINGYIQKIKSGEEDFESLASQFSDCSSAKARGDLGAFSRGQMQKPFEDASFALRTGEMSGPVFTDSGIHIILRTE
# Summary of the method: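 Fluorescence polarization competition: compounds (titration) displace HiFluor-488-labeled Pin1-1b peptide from Pin1 (0.3 uM final) in pH 7.5 HEPES buffer with DTT, 10 min at room temperature; %Activity normalized to no-enzyme wells, curves fitted.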
# [9] = target: Phosphoglycerate kinase, glycosomal (Trypanosoma brucei brucei) (UniProt P07378); assay: qHTS Validation Assay to Find Inhibitors of Phosphoglycerate Kinase (AID 504547); conditions: enzymatic PGK inhibition, coupled luminescence read-out; series mostly up to 57.5 µM
# Sequence of Phosphoglycerate kinase, glycosomal (Trypanosoma brucei brucei) (P07378 whole entry, looked up): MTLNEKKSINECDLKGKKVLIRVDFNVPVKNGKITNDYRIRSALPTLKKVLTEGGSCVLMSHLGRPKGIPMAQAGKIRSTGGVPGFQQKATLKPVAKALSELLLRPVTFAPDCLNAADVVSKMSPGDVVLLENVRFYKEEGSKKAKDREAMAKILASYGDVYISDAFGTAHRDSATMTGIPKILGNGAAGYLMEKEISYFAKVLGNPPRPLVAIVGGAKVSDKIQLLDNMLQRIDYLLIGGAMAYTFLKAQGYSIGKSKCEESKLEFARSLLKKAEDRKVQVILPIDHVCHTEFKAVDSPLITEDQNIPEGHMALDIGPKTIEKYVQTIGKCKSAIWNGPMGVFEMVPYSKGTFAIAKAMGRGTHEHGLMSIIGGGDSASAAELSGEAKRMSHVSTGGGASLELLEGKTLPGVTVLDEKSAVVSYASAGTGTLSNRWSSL
# Summary of the method: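 Inhibition of the enzyme is judged by a Kinase-Glo Plus luminescent signal following a one-hour incubation at room temperature. Because 1,3-BPG is unstable, it is made in situ by GAPDH at 100nM final; no-PGK wells define the baseline.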
# [10] = target: phosphoglycerate mutase (Leishmania major) (UniProt Q4Q090); assay: qHTS Validation Assay to Find Inhibitors of Phosphoglycerate Mutase (AID 504548); conditions: biochemical enzyme activity; series mostly up to 57.5 µM;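 also: end-point luminescence from Kinase-GloPlus after the PGAM reaction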
# Sequence of phosphoglycerate mutase (Leishmania major) (Q4Q090 1-553): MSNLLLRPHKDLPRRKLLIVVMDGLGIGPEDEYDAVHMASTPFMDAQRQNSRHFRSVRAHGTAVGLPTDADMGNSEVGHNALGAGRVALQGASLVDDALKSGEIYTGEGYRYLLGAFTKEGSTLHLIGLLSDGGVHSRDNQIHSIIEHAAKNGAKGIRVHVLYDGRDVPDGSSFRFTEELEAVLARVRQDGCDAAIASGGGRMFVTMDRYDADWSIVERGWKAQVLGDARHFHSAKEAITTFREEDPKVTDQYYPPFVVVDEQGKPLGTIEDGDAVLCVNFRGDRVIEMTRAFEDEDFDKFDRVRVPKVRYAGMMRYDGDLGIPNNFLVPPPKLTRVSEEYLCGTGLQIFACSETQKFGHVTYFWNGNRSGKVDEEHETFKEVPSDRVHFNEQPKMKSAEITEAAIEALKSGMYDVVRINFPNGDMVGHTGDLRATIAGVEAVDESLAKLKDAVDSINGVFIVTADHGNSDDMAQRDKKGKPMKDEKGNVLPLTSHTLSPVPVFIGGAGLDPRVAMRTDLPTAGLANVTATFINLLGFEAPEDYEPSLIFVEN
# Summary of the method: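 Inhibition of L. major PGAM was assessed by Kinase-GloPlus luminescence following a 45-minute room-temperature reaction with enzyme at 1.25nM final.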
# [11] = qHTS for Inhibitors of ATXN expression: Validation (AID 588378); conditions: cell-based ATXN2 expression reporter assay, luminescence; series mostly up to 57.1 µM; also: nearly all actives have a fitted effect of over 75% in size
# Summary of the method: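 After a 2 h attachment and 24 h compound incubation, HEK293-ATXN2-FFLuc wells are read for fluorescence at 405 nm excitation/525 nm emission as a viability measure, then for Bright-Glo luminescence reflecting ATXN2 expression.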
# [12] = target: Estrogen receptor (Homo sapiens) (UniProt P03372); assay: qHTS assay for small molecule antagonists of estrogen receptor alpha signaling (AID 588513; active = well fitted curve in the direction sought with a large enough effect in the signal ratio, with a control signal flat, not every such curve was filed as active; the % refers to the signal ratio; also: potency is read from the fitted curve at half-maximal effect); conditions: ER-alpha-UAS-bla HEK293, beta-lactamase ratio, antagonist mode; series mostly up to 76.9 µM
# Sequence of Estrogen receptor (Homo sapiens) (P03372 whole entry, looked up): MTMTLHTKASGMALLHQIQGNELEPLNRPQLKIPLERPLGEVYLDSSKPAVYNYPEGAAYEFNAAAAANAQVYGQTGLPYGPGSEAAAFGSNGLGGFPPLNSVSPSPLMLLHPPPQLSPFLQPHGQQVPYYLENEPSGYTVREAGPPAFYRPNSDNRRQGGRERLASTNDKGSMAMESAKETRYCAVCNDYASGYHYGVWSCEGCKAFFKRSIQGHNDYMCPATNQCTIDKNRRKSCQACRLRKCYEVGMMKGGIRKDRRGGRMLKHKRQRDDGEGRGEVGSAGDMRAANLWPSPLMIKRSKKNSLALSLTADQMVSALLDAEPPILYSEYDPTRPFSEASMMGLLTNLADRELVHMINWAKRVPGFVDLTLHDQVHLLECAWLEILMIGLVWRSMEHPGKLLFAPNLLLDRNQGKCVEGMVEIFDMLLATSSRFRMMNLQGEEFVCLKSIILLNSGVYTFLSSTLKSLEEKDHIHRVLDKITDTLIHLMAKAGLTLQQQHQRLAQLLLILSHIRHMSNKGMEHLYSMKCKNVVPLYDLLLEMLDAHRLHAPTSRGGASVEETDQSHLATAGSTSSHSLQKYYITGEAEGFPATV
# Summary of the method: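 Antagonist-mode qHTS in ER-alpha-UAS-bla HEK 293 cells: compound titration, 0.5nM estradiol for 18 h, CCF4 fluorescence, Hill-derived IC50.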
# [13] = qHTS for Inhibitors of Plasmodium falciparum (DD2) proliferation (AID 504314);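 also: parasite DNA measured by SYBR Green fluorescence after red cell lysis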; conditions: P. falciparum Dd2 in erythrocytes, SYBR Green growth, 72 h; series mostly up to 6.11 µM
# Summary of the method: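 Fluorescence read-out (ex 485/em 535 nm) of SYBR Green-stained parasite DNA quantifies intraerythrocytic growth. Cultures at 0.3% parasitemia and 2.5% hematocrit were treated for 72 h; data normalized to DMSO and 0.29 uM artemisinin wells.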
# [14] = qHTS for Inhibitors of Plasmodium falciparum (GB4) proliferation (AID 504315); also: nearly all actives have a fitted effect of over 50% in size; conditions: P. falciparum GB4 in erythrocytes, SYBR Green DNA, 72 h; series mostly up to 6.7 µM
# Summary of the method: (§1)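 Erythrocytes infected with P. falciparum line (0.3% parasitemia, 2.5% hematocrit final) incubated with compounds 72 h at 37 °C, 5% CO2; SYBR Green lysis buffer added, fluorescence read next day. Normalized to 0.29 uM artemisinin and DMSO.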
# [15] = qHTS for Inhibitors of Plasmodium falciparum (7G8) proliferation (AID 504316); also: nearly all actives have a fitted effect of over 65% in size; conditions: P. falciparum 7G8 in erythrocytes, SYBR Green DNA, 72 h; series mostly up to 6.7 µM
# Summary of the method: as §1
# [16] = qHTS for Inhibitors of Plasmodium falciparum (CP250) proliferation (AID 504320); conditions: P. falciparum CP250 in erythrocytes, SYBR Green DNA, 72 h; series mostly up to 6.7 µM
# Summary of the method: as §1
compound,measurement,setting,value
Cn1cc(NC(=O)c2cc(NC(=O)c3cc(NC=O)cn3C)cn2C)cc1C(=O)NCCC(=N)N,Potency,[1],inactive
C[C@@](Cc1ccc(O)c(O)c1)(NN)C(=O)O,activation,[2],0.562% (inactive)
same,outcome,[3],inactive
same,outcome,[4],inactive
same,Potency,[1],inactive
same,outcome,[5],inactive
C[C@H](O)CN(C)C,Potency,[1],inactive
Cc1cc(C)c(NC(=O)C[C@H](CC(=O)O)c2cccc3ccccc23)c(C(=O)N2CCC3(CCCC3)CC2)c1,activation,[2],0.125% (inactive)
same,outcome,[3],inactive
same,outcome,[4],inactive
O=C(NCCNCC(O)COc1ccc(O)cc1)N1CCOCC1 (centres undefined),activation,[2],1% (inactive)
same,outcome,[3],inactive
same,outcome,[4],inactive
same,Potency,[1],inactive
CCCCCCCCCCCCCC(=O)OCC(COP(=O)([O-])OCC[N+](C)(C)C)OC(=O)CCCCCCCCCCCCC (centres undefined),Potency,[1],inactive
O=C(O[C@H]1CN2CCC1CC2)N1CCc2ccccc2[C@@H]1c1ccccc1,Potency,[1],inactive
CCOc1ccc(S(=O)(=O)O)c2cccnc12,Potency,[1],inactive
CS(=O)(=O)c1ccc([C@@H](O)[C@@H](COC(=O)CN)NC(=O)C(Cl)Cl)cc1,Potency,[1],inactive
CN=C1C=CC(=C(c2ccc(N(C)C)cc2)c2ccc(N(C)C)cc2)C=C1,Potency,[1],20 µM (active)
Oc1ccc(/C=C/c2cc(O)cc(O)c2)cc1,Potency,[6],2.91 µM (active)
same,activation,[2],0.812% (inactive)
same,outcome,[7],inactive
same,viability change,[7],-6.91%
same,outcome,[3],inactive
same,outcome,[4],inactive
same,outcome,[8],inactive
same,outcome,[9],inactive
same,outcome,[10],inactive
same,Potency,[1],inactive
same,outcome,[11],inactive
same,outcome,[5],inactive
same,Potency,[12],31.6 µM [inhibitor] (active)
CC(=O)N[C@@H]1C(O[C@H]2O[C@H](C(=O)O)C(O)[C@H](O)[C@H]2O)[C@H](O)[C@@H](CO)O[C@H]1O[C@@H]1C(C(=O)O)O[C@@H](O[C@H]2[C@H](O)[C@@H](CO)OC(O)[C@@H]2NC(C)=O)[C@H](O)[C@H]1O (some centres undefined),Potency,[1],inactive
CC(=O)Nc1ccc(OC(=O)c2ccccc2O)cc1,Potency,[1],inactive
C/C(=C\C(=O)OCCCCCCCCC(=O)O)C[C@@H]1OC[C@H](C[C@@H]2O[C@H]2[C@@H](C)[C@H](C)O)[C@@H](O)[C@H]1O,Potency,[1],inactive
CC(=O)[C@H]1CC[C@H]2[C@@H]3C=CC4=CC(=O)CC[C@@]4(C)[C@H]3CC[C@]12C,Potency,[1],inactive
Cc1c(O)c(=O)ccn1C,outcome,[13],inactive
same,outcome,[14],inactive
same,outcome,[15],inactive
same,outcome,[16],inactive
CC1CCC(NC(=O)N(CCCl)N=O)CC1 (centres undefined),Potency,[1],inactive
C=CC(=O)O,Potency,[1],inactive
CC1=C(/C=C/C(C)=C/C=C/C(C)=C/C(=O)Oc2c(C)c(C)c3c(c2C)CC[C@@](C)(CCC[C@H](C)CCC[C@H](C)CCCC(C)C)O3)C(C)(C)CCC1,Potency,[1],inactive
O=P(O)(O)OC[C@H]1O[C@](O)(COP(=O)(O)O)[C@@H](O)[C@@H]1O,Potency,[1],inactive
Cc1ncc(C[n+]2csc(CCOP(=O)(O)OP(=O)(O)O)c2C)c(N)n1,Potency,[1],inactive
N=C(N)c1ccc(/C=C/c2ccc(C(=N)N)cc2O)cc1,Potency,[1],inactive
O=C1N=C2SCCN2C(=O)C1Cc1ccc(Cl)cc1 (centres undefined),Potency,[1],inactive
CCc1ccc(S(=O)(=O)O)cc1,Potency,[1],inactive
CC(=O)Oc1cc(C(F)(F)F)ccc1C(=O)O,Potency,[1],inactive
CC(C)CCCC(C)NC(C)C (centres undefined),Potency,[1],inactive
CCN(CC)CCOc1ccc2nc(N(C)C)sc2c1,Potency,[1],inactive
O=C(O)/C=C/c1ccccc1,Potency,[1],inactive
CC(CC=O)CCCC(C)(C)O (centres undefined),Potency,[1],inactive
O=c1[nH]c(=O)n([C@H]2C[C@H](O)[C@@H](CO)O2)cc1/C=C/Br,activation,[2],0.938% (inactive)
same,outcome,[3],inactive
same,outcome,[4],inactive
same,Potency,[1],inactive
COc1ccc(/C=N/NC(=O)c2ccncc2)c(C(=O)O)c1OC,Potency,[1],inactive
C[Se]CC[C@H](N)C(=O)O,Potency,[1],inactive
O=C(O)CCC(=O)c1ccc(-c2ccccc2)cc1,Potency,[1],inactive
Oc1ccc(Cl)c2c1CCC2,Potency,[1],inactive
c1ccc2c(c1)OCC(CN1CCCCC1)O2 (centres undefined),Potency,[1],inactive
OC/C=C/c1ccccc1,Potency,[1],inactive
O=C(O)[C@H]1C(=CCO)O[C@H]2CC(=O)N12,Potency,[1],inactive
Nc1nccs1,Potency,[1],inactive
CC(C)c1ncc([N+](=O)[O-])n1C,Potency,[1],inactive
CC12CCC(C1)C(C)(C)C2=O (centres undefined),Potency,[1],inactive
Cc1ncc(C[n+]2csc(CCOP(=O)(O)O)c2C)c(N)n1,Potency,[1],inactive
CCN(CC)CCC(=O)N1c2ccccc2Sc2ccc(C(F)(F)F)cc21,Potency,[1],inactive
Cc1ccccn1,Potency,[1],inactive
CC(CCc1ccc(O)cc1)NCC(O)c1ccc(O)cc1 (centres undefined),Potency,[1],inactive
CC(C)(Oc1ccc(C2CCCc3ccccc32)cc1)C(=O)O (centres undefined),Potency,[1],inactive
CC(C)Cc1ccc([C@@H](C)C(=O)NS(C)(=O)=O)cc1,Potency,[1],inactive
O=C(O)[C@H]1CN(C/C=C/P(=O)(O)O)CCN1,Potency,[1],inactive
